# Compound activity deposited in PubChem BioAssay by National Center for Advancing Translational Sciences (NCATS).
# Hits are enriched below; roughly 10% of the tested compounds scored in any of these assays.
# BAZ2B inh = blocks human BAZ2B. actives 4.4% (n = 360,000). AlphaScreen BAZ2B-H3K14Ac peptide displacement. Potency, µM (series often up to 114 µM), without a hit: top-dose activity change, negative = inhibition, usual class: inhibitors. Q9UIF8; note: potency is the fitted concentration of half-maximal effect; % is set by controls: 0 for no effect and ±100 for the full control effect; nearly all actives have a fitted effect of over 60% in size
#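 In this displacement format the biotinylated H3(5-23) peptide acetylated at Lys14 serves as ligand at 50 nM, with BAZ2B at 50 nM in PBS pH 7.4 containing 0.01% Tween-20. Donor and acceptor beads are 10 ug/mL final.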
# G9a inh = G9a (human) methyltransferase inhibition. G9a H3K9 monomethylation, AlphaScreen, 2 h. Potency, µM (doses to about 102 µM), for the others: at the top dose activity, negative = inhibition, usual class: inhibitors. actives 8.8% (n = 350,000). AID 504332; note: potency is the fitted concentration of half-maximal effect; % is set by controls: 0 for no effect and ±100 for the full control effect; nearly all actives have a fitted effect of over 75% in size
# Target sequence (Q96KQ7 913-1193 limits assumed): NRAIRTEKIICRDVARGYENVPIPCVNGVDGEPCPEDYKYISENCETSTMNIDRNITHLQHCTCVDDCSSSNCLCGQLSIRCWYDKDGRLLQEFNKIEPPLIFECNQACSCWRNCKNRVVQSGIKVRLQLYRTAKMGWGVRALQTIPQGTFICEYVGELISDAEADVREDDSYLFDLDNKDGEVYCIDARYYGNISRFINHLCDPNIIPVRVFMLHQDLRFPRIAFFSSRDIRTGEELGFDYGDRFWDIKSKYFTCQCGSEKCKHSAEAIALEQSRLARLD
#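 Quantitative HTS format: methyltransferase activity on a biotin-tagged H3K9 peptide is measured by AlphaScreen, using a rabbit anti-monomethyl-H3K9 antibody with streptavidin donor and anti-IgG acceptor beads. Final levels are 20 nM enzyme, 500 nM peptide, 20 uM SAM; 2 h RT.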
# JMJD2A Tudor = inhibitors of human JMJD2A Tudor domain; O75164; AlphaScreen JMJD2A-Tudor / H3K4me3 peptide binding; Potency, µM (top dose mostly 114 µM), for inactives: at the highest dose activity change, negative = inhibition, usual class: inhibitors; actives 4.4% (n = 390,000); AID 504339; note: potency is the fitted concentration of half-maximal effect; % is set by controls: 0 for no effect and ±100 for the full control effect; nearly all actives have a fitted effect of over 50% in size
# HP1b chromo inh = blocks HP1-beta chromodomain binding to methylated histone tails; AID 540317; actives 0.56% (n = 390,000); AlphaScreen HP1-beta / biotin-H3K9me3 peptide binding; P83916; Potency, µM (highest dose often 114 µM), inactives show at the highest dose activity change, negative = inhibition, hits mostly inhibitors; note: potency is the fitted concentration of half-maximal effect; nearly all actives have a fitted effect of over 70% in size
# Target sequence (P83916 whole entry, looked up): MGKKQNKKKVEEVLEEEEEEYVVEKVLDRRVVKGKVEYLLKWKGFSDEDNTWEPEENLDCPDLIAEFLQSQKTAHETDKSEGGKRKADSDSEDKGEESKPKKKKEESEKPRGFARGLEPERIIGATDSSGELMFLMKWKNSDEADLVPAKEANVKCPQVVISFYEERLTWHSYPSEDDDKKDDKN
#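 AlphaScreen: HP1-beta (50 nM) preformed 30 min with biotin-H3(1-18)K9me3 peptide (50 nM) in PBS pH 7.4, 0.01% Tween-20. Compound added for 30 min at RT, then streptavidin donor/nickel chelate acceptor beads (10 ug/mL) for 30 min.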
# Six1-Eya2 inh = Six1/Eya2 interaction inhibition | Q15475+O00167 | AlphaScreen GST-Six1/His-Eya2 binding, biochemical; hits give low values | activity change, % (test concentration not listed) | actives 0.56% (n = 360,000) | AID 651725; in the data active = activity change below about -65%; inconclusive = mostly about -30% to -63%; note: % is set by controls: 0 for no effect and ±100 for the full control effect
#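 Six1/Eya2 binding was read as AlphaScreen signal after compounds were pinned into GST-Six1 plus His-tagged Eya2 (5X stock 250/500 nM) in pH 8.0 Tris/NaCl/TCEP buffer, beads added, then incubated 1 h, 37 C, dark.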
# CtBP-E1A blk = CtBP/E1A binding inhibition | AlphaScreen GST-E1A/His-CtBP binding, 1536-well; hits give low values | activity change, % (test concentration not listed) | actives 0.49% (n = 340,000); in the data active = activity change below about -65%; inconclusive = mostly about -30% to -63%; note: % is set by controls: 0 for no effect and ±100 for the full control effect
#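 Steps: dispense buffer (Tris pH 8.0, NaCl 300 mM, TCEP 1 mM, BSA, Tween 20); add 5X protein mix (GST-E1A, His-CtBP, 125 nM each); pin 23 nL compound; 2 h at 37 °C, dark; add 5X beads (50 ug/mL); 1 h; read.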
# * marks the source's active call; other numbers are inactive results; ? = inconclusive; . = not tested or not shown; ! = repeats disagree; [ ] = another dose, or the depositor's remark. Unless noted, calls come from the whole dose curve; as a rule, active = well fitted inhibition curve with a large enough effect; inconclusive = small, poorly fitted or top-dose-only effect; inactive = no such curve, though single readings can be large or run the other way.
SMILES,BAZ2B inh,G9a inh,JMJD2A Tudor,HP1b chromo inh,Six1-Eya2 inh,CtBP-E1A blk
COc1cc(/C=C2/NC(=O)N(CC(=O)Nc3cccc(C)c3)C2=O)ccc1OCC(N)=O,-17%,20%,20µM*,?,4,0
Cc1cc(O)c(/C=N/Nc2ccc(F)cc2)c(=O)o1,-33%,4.5µM*,?,30%,11,0
O=c1c(N2CCCCC2)csc2ccc(F)cc12,-22%,-35%[59 µM],-31%,14%[57 µM],.,.
Cc1ccc(S(=O)(=O)c2nc(N3CCOCC3)sc2Cl)cc1,-15%,6.3µM*,-1%,55%,-3,-1
Cc1[nH]c(=S)[nH]c(=O)c1Cc1ccccc1,2%,50µM*,-23%,36%,6,7
O=C(Nc1ccc(Cl)c(Cl)c1)NC1CCS(=O)(=O)C1 (stereo not drawn),0%,18%,-11%,-6%,-4,0
COC(=O)c1ccccc1NC(=O)CN1C(=O)COc2ccc(Cl)cc21,5%,14%[59 µM],-3%,31%,.,.
COc1cc(/C=C(\C#N)C(=O)c2c[nH]c3ccccc23)cc(OC)c1O,.,11µM*,50µM*,?,-8,-8
CCCN(CCC)S(=O)(=O)c1ccc(Cl)c([N+](=O)[O-])c1,?,?,-18%[11.4 µM],4%,-23,.
CCCCNC(=O)CCC(=O)NNc1nc2ccccc2c2nc(C)nn12,-3%[57.1 µM],25µM*!,-6%,48%,-19,-19
CN(C)c1ccc(CNC(=O)CCS(=O)(=O)c2ccc3c(c2)n(C)c(=O)c(=O)n3C)cc1,?,18µM*,?,-27%,20,14
CCOC(=O)c1ccc(N=Cc2nc(-c3ccccc3)oc2OC(C)=O)cc1,-25%,7.9µM*,-7%,39%,-2,3
CN1C(=O)c2cccc3c(S(=O)(=O)Nc4ccc(O)c(C(=O)O)c4)ccc1c23,-10%,?,-19%,-10%,-72*,?
CCCC1=[N+](CC(C)=O)CCn2c(C)ccc21,-28%,32µM*,-35%,44%,-8,.
Cc1ccc(S(=O)(=O)NN=C2CCC(C(C)(C)C)CC2)cc1[N+](=O)[O-] (stereo not drawn),-2%,35µM*,-15%[57.1 µM],34%,5,2
COc1cc2c(cc1OC)CN(C(=O)c1ccc(OC)c([N+](=O)[O-])c1)CC2,-5%,?,-1%,13%,-16,-1
O=C(COC(=O)c1c2c(nc3ccccc13)/C(=C/c1ccco1)CC2)NC1CCCC1,10µM*,3.5µM*,?,?,-8,-4
CCCCC(=O)NNC(=S)NC(=O)c1ccc([N+](=O)[O-])cc1,?,2.8µM*,32µM*,?,5,-7
O=c1[nH]c2cc3ccccc3cc2nc1-c1nnnn1C1CCCC1,.,.,.,.,?,-18
CC(=O)Nc1ccc(SCC(=O)c2ccc(Br)s2)cc1,50µM*,22µM*,?,?,-2,-4
FC(F)Oc1ccc(NC(=S)NCc2ccccc2)cc1,0%,40%[59 µM],0%,27%,3,0
CCOc1ccc(Nc2ccc(N)c(S(=O)(=O)O)c2)cc1,.,.,56µM*,50µM*,?,?
COC(=O)CCC(=O)Nc1sc(C)c(C)c1C(N)=O,-15%,2.8µM*,?,?,-5,-1
Cn1c(=N)c(S(=O)(=O)c2ccc(F)cc2)cc2c(=O)n3ccccc3nc21,5%,.,1%,28%,-11,-15
O=C(Nc1cc(=O)[nH]c2ncnn12)c1ccc(Cl)cc1Cl,-2%,8.9µM*,79µM*,16%,1,-6
SMILES,BAZ2B inh,G9a inh,JMJD2A Tudor,HP1b chromo inh,Six1-Eya2 inh,CtBP-E1A blk
O=[N+]([O-])c1cccc(/C([O-])=C(/C(=S)Nc2ccccc2)[n+]2ccccc2)c1,-23%,10µM*,?,-19%,-5,-13
COc1ccc(C(=O)N/C(=C\c2cn(S(=O)(=O)N(C)C)c3ccccc23)C(=O)N2CCN(C)CC2)cc1,-5%,-2%,?,-7%,-1,1
CCOC(=O)C1CCCN(C(=O)c2ccc(C)c(NC(=O)C3=C(C)OCCS3)c2)C1 (stereo not drawn),-21%,43%,-18%,30%,0,1
Cc1ccc2nc(N(Cc3cccnc3)C(=O)c3ccc4c(c3)OCCO4)sc2c1,7%,8%[59 µM],-4%,15%[57 µM],.,.
C=CCn1c(CSc2nnc(-c3ccccc3)n2C)n[nH]c1=S,-3%,.,10µM*,41%,-3,0
O=C(NC(=S)Nc1cccnc1Cl)c1ccc(Cl)cc1,-20%,40µM*,-3%,-4%,-7,-1
CC(=O)Nc1nonc1-c1nnc(SCC(=O)Nc2ccccc2)n1-c1ccccc1,-5%,13%[59 µM],-21%,16%,.,.
Oc1ccc(/C=N/N2CCN(Cc3ccccc3)CC2)cc1,-11%,-3%[0.501 µM],-26%,2%,0,.
O=C1NC(=Nc2ccccc2Cl)S/C1=C\c1cccc([N+](=O)[O-])c1,50µM*,?,?,32%,-10,2
CC(C)C(C)NC(=O)COC(=O)c1cccc(C(=O)OCC(=O)NC(C)C(C)C)n1 (stereo not drawn),?,10µM*,?,29%,-3,.
Cc1nn(CC(=O)NCc2ccccc2Cl)c(=O)c2nn(-c3ccccc3)c(C)c12,1%,21%[59 µM],-6%,80%,.,.
Cc1ccccc1NC1(C#N)C(=O)Nc2ccccc21 (stereo not drawn),?,13%,-30%,17%,1,6
COc1ccc(N2CCN(c3nc4cc(C)ccc4cc3C=O)CC2)cc1,13µM*,25µM*,22µM*,?,-11,-11
O=C(NCC1CCCO1)c1cc(-c2ccco2)nc2ccccc12 (stereo not drawn),50µM*,45µM*,-8%[11.4 µM],?,2,5
CCC1(c2ccccc2)NC(=O)N(CC(=O)Nc2ccc(S(=O)(=O)Nc3ncccn3)cc2)C1=O (stereo not drawn),13%,?,-19%,7%,4,0
CC(=O)NC(c1ccc(C)cc1)c1cc([N+](=O)[O-])c2cccnc2c1O (stereo not drawn),4.5µM*,35µM*,14µM*,-21%,-90*,-93*
CCN1C(=O)CS/C1=N\S(=O)(=O)c1ccc(Cl)cc1,-23%,-2%,-10%,9%,-10,9
O=C(Cn1c(=O)n(CCc2ccccc2)c(=O)c2c3c(sc21)CCCC3)Nc1ccc(F)c(F)c1,2%,3%[59 µM],3%,22%,.,.
CCC(=O)Nc1ccc(S(=O)(=O)Nc2cc(C)on2)cc1,3%,-26%,-16%,20%,-1,3
COc1ccccc1CN(C)C(=O)COC(=O)c1cc(C)oc1C,-3%,45µM*,-14%,13%,3,-2
Nc1sc2c(c1C(=O)c1ccccc1)CCCC2,-34%,?,?,-14%,-3,1
